Screening data from PubChem.
HT1080 IDH1KD tx: HT-1080 IDH1 knockdown cell toxicity (counter line) | HT-1080 IDH1 knockdown viability, ATP luminescence, 48 h | Potency, µM (doses to about 46.1 µM), for the others: at the highest dose activity, negative = toxicity, usual class: cytotoxic | 360,000 tested, 2% active;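 further: potency means the concentration at half of the fitted maximal effect; 0% = DMSO wells and -100% = cell-free medium wells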
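In this qHTS, HT-1080 cells depleted of IDH1 are exposed for 48 h at 37 °C to compound titrations. Toxicity is scored from CellTiter-Glo luminescence, with DMSO as full viability and medium alone as none.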
DT40 TDP1 CPT: DT40-hTDP1 cell growth loss with CPT. Potency, µM (highest dose often 46.2 µM), inactives show at the top dose activity change, negative = growth inhibition, most hits filed as inhibitors. 420,000 tested, 12% active. chicken DT40 Tdp1-/-;hTDP1 cells + 20 nM CPT, ATP luminescence, 48 h; further: potency means the concentration at half of the fitted maximal effect; nearly all actives have a fitted effect of over 55% in size
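Chicken DT40 Tdp1-/- cells complemented with human TDP1, 400 cells/well, exposed to compounds plus 20 nM camptothecin for at least 48 h at 37 C; viability read as ATP content by CellTiter-Glo luminescence.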
IL1B secr inh: blocks inflammasome-driven IL-1 beta release; 360,000 tested, 4.7% active; activity change, % at 57.5 µM; AID 743279; THP-1 LPS/ATP IL-1B secretion, AlphaLISA, 16 h; stronger effect = lower value; in the data active means activity change below about -50%; inconclusive means mostly about -30% to -49%
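THP-1 cells pretreated 1 hr with compounds (up to 57.5 uM final), then stimulated with LPS (250 ng/mL final) plus ATP (1.25 mM final); secreted IL-1B measured by AlphaLISA after 16 hr, decreased signal indicating inhibition.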
ELG1 DNA repair: blocks ELG1-dependent DNA repair in HEK293T cells; HEK293T ELG1-luciferase reporter, luminescence, 16 h; DNA damage induced by 5-fluorouridine; AID 504467; 330,000 tested, 2.3% active; Potency, µM (doses to about 46.1 µM), for inactives: top-dose activity change, negative = inhibition, hits mostly inhibitors; further: potency means the concentration at half of the fitted maximal effect; nearly all actives have a fitted effect of over 55% in size
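Luminescence from the luciferase reporter, measured 30 min after ONE-Glo reagent at room temperature, was the read-out. Beforehand, 2,000 cells per well were exposed for 16 hr at 37 °C to 5-fluorouridine together with compound or vehicle.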
TDP1 cell noCPT: qHTS for Inhibitors of human tyrosyl-DNA phosphodiesterase 1 (TDP1): qHTS in cells in absence of CPT; 420,000 tested, 15% active; DT40 Tdp1-/- hTDP1 cells, no CPT, ATP luminescence, 48 h; Potency, µM (top dose mostly 46.2 µM), for inactives: top-dose activity change, negative = growth inhibition, most hits filed as inhibitors; further: potency means the concentration at half of the fitted maximal effect; nearly all actives have a fitted effect of over 55% in size
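Compound effects on proliferation are scored in DT40 Tdp1-/-;hTDP1 cells in the absence of CPT. ATP levels (CellTiter-Glo luminescence) are recorded after a ≥48 hr, 37 °C incubation.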
HT1080-NT tox: kills 2HG-producing HT-1080-NT fibrosarcoma cells; HT-1080-NT fibrosarcoma viability, CellTiter-Glo ATP luminescence, 48 h; Potency, µM (top dose mostly 46.1 µM), without a hit: at the top dose activity, negative = less viability, usual class: cytotoxic; 360,000 tested, 1.6% active; AID 686970;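 further: NT is the 2HG producing partner of a matched IDH1 knockdown line; potency means the concentration at half of the fitted maximal effect; 0% = DMSO-treated cells and -100% = media-only wells without cells; nearly all actives have a fitted effect of over 55% in size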
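Compounds were tested in concentration-response format on HT-1080-NT cells for 48 hours at 37 degrees C. Cell viability came from CellTiter-Glo luminescence; curves were classified by r2, response magnitude and activity.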
Starred values were filed as active, the others as inactive; i = inactive; ? = inconclusive; . = not tested or not shown; [ ] = dose if it differs, or a comment. In the library only some 19% were active in any assay of this set; here they are far more common. Unless noted, the call rests on the fitted dose curve; in most records, active means well fitted curve in the direction sought with a large enough effect; inconclusive means small, poorly fitted or top-dose-only effect, or another doubt; inactive means no such curve, though single readings can be large; an effect the other way counts as inactive or inconclusive. Unless noted, on the % scale 0 is the no-effect control and ±100 the full control effect.

SMILES	HT1080 IDH1KD tx	DT40 TDP1 CPT	IL1B secr inh	ELG1 DNA repair	TDP1 cell noCPT	HT1080-NT tox
O=c1n(Cc2cccc(F)c2)c2ccccc2c2nc(-c3ccccc3)nn12	.	?	.	.	18µM*	.
COC(=O)c1ccc(C(=O)OC)c(NC(=O)CSc2cccc[n+]2[O-])c1	-4%	0.92µM*	90	?	0.73µM*	?
CCOC(=O)c1nnsc1N	5%	-1%	-6	10%	-1%	7%
Cc1ccc(C(=O)NCC(c2ccc3c(c2)OCO3)N2CCOCC2)cc1C (stereo not given)	.	21µM*	.	.	10µM*	.
O=C(c1cccs1)N1CCN(Cc2cn[nH]c2-c2ccc(F)cc2F)CC1	-4%	-18%	-51*	-21%	2%	-1%
CC(=O)N1/C(=C/c2ccc(N(C)C)cc2)C(=O)c2ccccc21	?	0.52µM*	-95*	?	0.46µM*	3.3µM*
CC1Cc2nc(SCC(=O)Nc3ccc4c(c3)OCO4)n(CCc3ccccc3)c(=O)c2S1 (stereo not given)	-1%	?	?	13µM*	?	-9%
C[C@H](NC(=O)C1CCN(S(=O)(=O)c2ccccc2)CC1)C(=O)NCc1cccnc1	1%	-11%	-4	.	-19%	7%
CCN(CC(=O)Nc1cc(Cl)ccc1C)C(=O)COc1cccc2c1OC(C)(C)C2	-12%	?	-16	-3%	?	-4%
C=CCSC1=N/C(=C\C=C\c2ccco2)C(=O)S1	5%	23µM*	-9	8%	18µM*	-1%
CC(=O)N1CCN(c2ccc(NCc3ccc(C)cc3)cc2)CC1	-16%	-21%	15	?	-9%	-3%
CCCCNC(=O)/C(=C\c1ccc([N+](=O)[O-])o1)NC(=O)c1ccccc1	0%	16µM*	25	?	?	-12%
CCc1nnc(NC(=O)CSc2nc3c([nH]c4ccccc43)c(=O)n2-c2ccc(F)cc2)s1	.	-20%	.	.	?	.
CN(CCc1ccccc1)C1CCCN(S(=O)(=O)c2cccc(F)c2)C1 (stereo not given)	-2%	-2%	-4	0%	?	-7%
O=C1CCN(CCc2ccccc2)CCN1[C@H](CO)Cc1ccccc1	2%	-21%	2	-1%	-26%	1%
CC(C)(C)C(=O)Nc1cc2c3c(c1)CCN3C(=O)CC2	5%	17%	5	?	26%	1%
CCN(C(=O)c1c(C)cc(=O)oc1C)c1ccc2c(c1)OCO2	6%	-5%	10	1%	-16%	-7%
CCc1ccc2c(c1)C(=O)c1ccccc1C2=O	3%	14%	26	?	7%	-1%
CN1CCN(c2ccccc2NC(=O)c2cccc(OCc3ccccc3)c2)CC1	18µM*	?	-65*	21µM*	21µM*	?
CCOC(=O)c1ccc(NC(=O)c2c(Cl)cc(C)nc2C)cc1	-9%	3.3µM*	?	6%	5.2µM*	-7%
O=C(NCC1(N2CCOCC2)CCCC1)c1cnn(-c2ncc3c(n2)-c2ccccc2CC3)c1C1CC1	.	9%[9.04 µM]	.	.	-1%	.
CC1(C(=O)Nc2cccc(Oc3ccccc3)c2)CCN1Cc1cc2ccccc2o1 (stereo not given)	?	23µM*	-7	.	?	-24%
Cc1ccc(C(C)C)c(OCCn2cc(C(=O)c3ccco3)c3ccccc32)c1	.	18µM*	.	.	15µM*	.
CC(C)Nc1nc(-c2ccncc2)nc(-c2ccccc2)c1C#N	0%	-21%	15	-5%	-9%	-2%
O=C(c1cccc([N+](=O)[O-])c1)N1CCN(c2ccc(Cl)cc2)CC1	10%	21µM*	-1	-12%	15µM*	10%
SMILES	HT1080 IDH1KD tx	DT40 TDP1 CPT	IL1B secr inh	ELG1 DNA repair	TDP1 cell noCPT	HT1080-NT tox
O=C(COc1ccccc1)Nc1c2c(nn1-c1ccc(F)cc1)CS(=O)(=O)C2	20%	2%	i	1%	2%	13%
COC(=O)c1ccc(OC(=O)/C=C/c2ccco2)cc1	2%	3%	16	14%	-19%	2%
Nc1nonc1C(=O)NCCNCc1ccccc1OCc1ccc(F)cc1	?	23µM*	-29	0%	16µM*	?
CC(=O)N1CCc2cc(S(=O)(=O)NC(CC(C)C)C(=O)NCCc3ccc(C)cc3)ccc21 (stereo not given)	.	3%	.	.	-6%	.
Cc1cc(C)c2c(N)c(C(=O)Nc3ccccc3F)sc2n1	14%	21%	?	?	13%	5%
CCN1CCN(c2ccc(Cl)cc2NC(=O)c2ccc(-n3nc(C)cc3C)cc2)CC1	?	21µM*	-64*	15µM*	?	?
Fc1ccc(NC(=S)Nc2ccc3nccnc3c2)cc1	7%	16µM*	-2	-17%	18µM*	5%
C/C(=N/Nc1nc(C)cc(-c2ccccc2)n1)c1ccco1	?	21µM*	-11	-26%	?	-6%
N#Cc1nc(N2CCOCC2)nc(N2CCOCC2)n1	-1%	18µM*	-1	16%	26µM*	-1%
CN(C)/N=C/C=C1\CCC/C(=C\c2ccc(F)c(F)c2)C1=O	0%	?	-106*	?	26µM*	-23%
Cc1ccc(Cc2c(-c3ccco3)nc3ccc(Br)cn23)cc1	16µM*	?	-16	.	?	18µM*
Cc1ccccc1NC(=O)Cn1cc(S(=O)(=O)N2CCCC2)c(S(=O)(=O)N2CCCC2)c1	.	-16%	.	.	0%	.
CCCCNC(=S)NNC(=O)c1c(Cl)c(C)nn1C	9%	23µM*	8	-5%	16µM*	16%
CCN1CCN(C(=O)NC2CC(=O)N(c3ccc(OC)cc3)C2)CC1 (stereo not given)	19%	15%	-69*	12%	16%	?
O=C(Nc1ccc2c(c1)OCCO2)C(c1ccnc2ccccc12)N1CCC(Cc2ccccc2)CC1 (stereo not given)	-14%	?	3	.	18µM*	-17%
COc1cc(NC(=O)c2cccc3c2C(=O)N(C2CCCCC2)C3)cc(OC)c1OC	?	23µM*	-60*	4.6µM*	7.3µM*	-12%
Cc1ccc(Cl)cc1NC(=O)Nc1cccs1	-16%	-25%	-4	?	21µM*	-14%
